Screens (PubChem)
Compounds with a hit are over-represented: about 9.3% of the library has one in this group of screens.
NPC1 promoter act – NPC1 promoter activation; Huh7 NPC1 promoter luciferase reporter, 24 h; Potency, µM (series often up to 9.22 µM), inactives show at the top dose activation, most hits filed as activators; actives 2.4% (n = 320,000); AID 485313; also: % of control where 0% means no effect; nearly all actives have a fitted effect of over 60% in size
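Readout is luciferase luminescence, reflecting NPC1 promoter activation in stably transfected Huh7 cells after 24 h compound exposure at 37 °C in reduced-serum medium with 10% FBS.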
ELG1 repair inh – blocks ELG1-dependent DNA repair in HEK293T cells | HEK293T ELG1-luciferase reporter, luminescence, 16 h; DNA damage induced by 5-fluorouridine | Potency, µM (doses to about 46.1 µM), inactives show at the highest dose activity change, negative = inhibition, usual class: inhibitors | actives 2.3% (n = 330,000) | AID 504467; also: % is scaled to controls: 0 for no effect and ±100 for the full control effect; nearly all actives have a fitted effect of over 55% in size
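Quantitative HTS, concentration-response format. 2,000 cells/well co-treated with 5-fluorouridine and compound, 16 hr in 5% CO2 at 37 °C; ONE-Glo luminescence read after 30 min.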
SMN2 splice up – SMN2 splice variant enhancement. actives 2.8% (n = 210,000). Potency, µM (titrated, usually from 46.1 µM), for the others: at the highest dose activity change, positive = activation, usual class: activators. HEK293 SMN2-luciferase splicing reporter, luminescence, 30-36 h; also: % of control where 0% means no effect; nearly all actives have a fitted effect of over 55% in size
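HEK293 cells carry an SMN2 […]–luciferase reporter in which exon 7 inclusion puts luciferase in frame. Cells were plated 10-12 h before compound addition, then incubated 30-36 h at 37C. ONE-Glo luminescence was read; sodium butyrate at 4.5 mM final served as control.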
FLuc modulator – firefly luciferase modulation, counter-screen for miR-21 project; actives 6.9% (n = 360,000); Potency, µM (top dose mostly 57.5 µM), for inactives: top-dose activity change, negative = inhibition, hits mostly inhibitors; P08659; purified FLuc, Km substrates, luminescence inhibition; AID 588342;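 also: plate controls were vehicle for no effect and reference inhibitor for full effect; nearly all actives have a fitted effect of over 55% in size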
Target sequence (P08659 whole entry, looked up): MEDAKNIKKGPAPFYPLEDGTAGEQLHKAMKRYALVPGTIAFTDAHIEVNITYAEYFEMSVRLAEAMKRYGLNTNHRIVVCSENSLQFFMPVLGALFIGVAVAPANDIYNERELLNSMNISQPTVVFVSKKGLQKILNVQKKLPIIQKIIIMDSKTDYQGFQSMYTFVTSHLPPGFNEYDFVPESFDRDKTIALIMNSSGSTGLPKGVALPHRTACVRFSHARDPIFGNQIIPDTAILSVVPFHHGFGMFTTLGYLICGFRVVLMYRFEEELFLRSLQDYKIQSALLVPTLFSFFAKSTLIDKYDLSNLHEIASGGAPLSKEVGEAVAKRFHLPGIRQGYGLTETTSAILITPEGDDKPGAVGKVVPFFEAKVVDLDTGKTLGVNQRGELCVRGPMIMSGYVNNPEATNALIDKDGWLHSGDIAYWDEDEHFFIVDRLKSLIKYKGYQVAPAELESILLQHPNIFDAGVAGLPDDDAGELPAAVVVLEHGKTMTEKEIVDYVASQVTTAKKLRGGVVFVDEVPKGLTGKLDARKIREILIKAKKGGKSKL
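Biochemical qHTS of compounds, final roughly 60 µM downward over six points, against 10 nM purified firefly luciferase using Km concentrations of substrates (10 uM D-luciferin, 10 uM ATP) in Tris acetate pH 7.5 buffer; luminescence output.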
Rab9 prom act – activates the Rab9 promoter; Potency, µM (top dose mostly 9.22 µM), without a hit: at the highest dose activation, negative = inhibition, usual class: activators; Huh7 Rab9 promoter-luciferase reporter, luminescence, 24 h; actives 2.8% (n = 320,000); AID 485297; also: % of control where 0% means no effect; nearly all actives have a fitted effect of over 60% in size
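Measured in stably transfected Huh7 cells bearing a Rab9 promoter–luciferase construct: 24 h compound treatment at 37 °C, followed by luminescence detection.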
ELG1 genotoxic – genotoxicity induction in ELG1-luciferase HEK293T cells | HEK293T ELG1-luciferase reporter, luminescence, 16 h | Potency, µM (top dose mostly 46 µM), for inactives: top-dose activity change, positive = activation, hits mostly activators | actives 1.3% (n = 330,000) | AID 504466; also: % of control where 0% means no effect; nearly all actives have a fitted effect of over 60% in size
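HEK293T cells expressing luciferase-tagged ELG1 were exposed to compound or DMSO vehicle for 16 hr at 37 °C and 5% CO2. Luciferase activity was then measured with ONE-Glo after 30 min at room temperature.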
An asterisk follows results filed as active; ? = inconclusive; . = no result given; [ ] = remark or other dose. Calls follow the shape of the dose curve; as a rule, active = well fitted curve in the direction sought with a large enough effect; inconclusive = small, poorly fitted or top-dose-only effect, or another doubt; inactive = no such curve, though single readings can be large; an effect the other way counts as inactive or inconclusive. Potency is read from the fitted curve at half-maximal effect.

SMILES	NPC1 promoter act	ELG1 repair inh	SMN2 splice up	FLuc modulator	Rab9 prom act	ELG1 genotoxic
CN(C)/C=C1\N=C(c2ccc(Cl)cc2Cl)OC1=O	1.12µM*	?	-31.9%	?	0.631µM*	9.2µM*
COc1ccc(CN2CCNC(=O)C2CC(=O)NCc2cccc(C)n2)c(OC)c1 (configuration not stated)	-0.4%	-0.1%	.	3.9%	0.2%	-0.4%
O=C(Nc1ccc2ccccc2c1)c1ccccc1F	0.501µM*	?	.	1.35µM*	0.631µM*	2.59µM*
CCc1ccc2oc(-c3ccc(NC(C)=O)cc3)nc2c1	?	?	.	1.9µM*	0.631µM*	3.26µM*
CCOC(=O)Cc1csc(N/N=C\c2ccc(N(C)C)cc2)n1	?	?	.	2.39µM*	28.9%	7.8%
CN(C)c1ccc(/C=C2\SC(=O)N(CCc3nnc(N)s3)C2=O)cc1	0.1µM*	?	.	0.135µM*	?	?
CN(C)S(=O)(=O)c1ccc(C(=O)Nc2nnc(SCc3ccccc3)s2)cc1	2.3%	4.3%	7.9%	-1.4%	-0.8%	3.3%
Cc1cc(C(=O)NN=C(CCC(=O)O)c2cccs2)c(C)o1	.	0.0%	.	.	.	0.6%
Cc1cccc(N2CCN(C(=O)CCS(=O)(=O)c3ccc(Br)cc3)CC2C)c1 (configuration not stated)	-4.7%	?	-38.6%	-7.0%	2.0%	-3.9%
Cc1ccnc(Nc2nc(-c3ccc(O)cc3)cs2)c1	2.51µM*	?	.	8.49µM*	3.16µM*	?
NC(=O)c1ccsc1NC(=O)COC(=O)/C=C/c1ccccc1[N+](=O)[O-]	.	?	.	.	.	0.8%
Cc1[nH]c2ccccc2c1/C=N/NC(=O)c1ccc(N)cc1	-5.4%	22.8%	.	12µM*	0.7%	6.5%
CCOc1ccc(N2C(N)=NC(N)=NC2(C)C)cc1	-5.0%	-26.8%	-17.2%	-1.9%	-6.2%	-1.8%
COC1C(O)CC(=O)OC(C)C/C=C/C=C/[C@@H](OC2CCC(N(C)C)C(C)O2)C(C)C[C@@H](CC=O)[C@@H]1O[C@H]1OC(C)[C@H](O[C@@H]2C[C@@](C)(O)C(O)C(C)O2)C(N(C)C)C1O (some centres not stated)	.	.	-0.5%	.	.	.
Cc1ccnc(NC(=O)c2cccc(NC(=O)Cc3ccccc3)c2)c1	-0.5%	4.2%	.	?	-2.3%	8.0%
COc1cccc(C(=O)Nc2ccc3c(c2)OCO3)c1OC	1.41µM*	?	.	9.53µM*	1.58µM*	?
COc1ccc(CNc2ncnc3c2[nH]c2ccccc23)cc1	-5.1%	2.06µM*	.	?	-16.7%	-8.5%
CCOC(=O)CSc1nnc(CSc2nc3ccccc3c(=O)[nH]2)n1-c1ccccc1	0.0%	6.8%	1.8%	8.4%	8.3%	-4.7%
S=C1c2ccccc2CN1c1ccccc1	8.9%	?	?	?	20.1%	12.0%
Cn1c(=O)cc(OCCCC(=O)NCc2ccco2)c2ccccc21	-7.9%	?	10µM*	-2.2%	-4.0%	18.4µM*
CCCOc1ccc(-c2nnn(CC(=O)N3CCC(C)CC3)n2)cc1	0.9%	0.0%	-34.6%	16.9µM*	-0.5%	2.4%
O=C(COc1ccccc1Cl)Nc1ccccc1OCc1cc(=O)n2ccccc2n1	.	.	.	19µM*	.	.
CCCCCNC(=O)c1ccc2c(=O)[nH]c3c(C(=O)NCC4CCCO4)sc(=S)n3c2c1 (configuration not stated)	-1.1%	0.0%	19.9%	?	-2.2%	-12.3%
O=C(CCn1cnc2ccccc21)N/N=C/c1ccccc1O	0.7%	?	-53.0%	8.49µM*	-35.4%	?
COc1cc(NC(=O)c2cccc(C)c2)c(Cl)cc1[N+](=O)[O-]	0.0%	16.8%	1.6%	-4.4%	-2.9%	-1.2%
SMILES	NPC1 promoter act	ELG1 repair inh	SMN2 splice up	FLuc modulator	Rab9 prom act	ELG1 genotoxic
OCCN1CCOCCOc2ccccc2OCCOCC1	-3.2%	0.2%	.	0.3%	-1.0%	1.6%
O=C(N/N=C/c1ccsc1)c1ccc2c(c1)OCO2	3.55µM*	?	.	3.38µM*	2.82µM*	?
CC(C)Cc1nn2c(=O)cc(COC(=O)c3cccc(NC(=O)c4ccccc4)c3)nc2s1	.	.	.	-1.4%	.	.
Cc1ccccc1-c1noc(-c2ccccc2F)n1	2.51µM*	?	?	1.9µM*	2.24µM*	6.51µM*
COc1cc(NC(=O)c2cc3ccccc3cc2OC)ccc1NC(=O)c1cccs1	-6.9%	14.6µM*	.	-0.2%	-1.4%	-15.6%
COc1ccc(-n2nc(C(=O)NCC(=O)N3CCCCCC3)c3ccccc3c2=O)c(OC)c1	11.5%	?	.	2.39µM*	14.4%	?
O=C(/C=C/Nc1ccc(F)c(F)c1)c1ccc(Br)cc1	2µM*	?	12.6µM*	1.51µM*	2.51µM*	?
Cc1nc(Nc2ccccc2)sc1C(=O)c1ccccc1	?	?	.	21.3µM*	3.55µM*	12.6%
COC(=O)c1sc2ccccc2c1-n1cccc1C(=O)C(=O)Nc1ccc(OC)cc1	?	13µM*	4.9%	0.1%	28.3%	0.3%
O=C(Nc1ccc(F)cc1)c1ncn(-c2ccccc2)n1	.	.	14.1µM*	10.7µM*	.	.
C/C(=N\Nc1nc2c(s1)CCCC2)c1ccccc1	?	?	11.2µM*	1.07µM*	3.55µM*	?
N/C(=N\OCc1ccc([N+](=O)[O-])cc1)c1ccncc1	?	?	15.8µM*	15.1µM*	-26.7%	?
COc1ccc2[nH]c(C(=O)O)c(NC(=O)c3ccccc3[N+](=O)[O-])c2c1	0.3%	0.3%	.	-5.1%	-5.0%	0.0%
CN(C)c1cccc(C(=O)N/N=C/c2ccccc2F)c1	0.708µM*	?	1.41µM*	0.601µM*	0.355µM*	1.03µM*
COc1ccc(CCNc2oc(-c3ccc(C)cc3)nc2C#N)cc1OC	6.5%	-16.2%	-40.3%	3.9%	-2.6%	9.4%
Cc1ccc2cc(-c3noc(C4CCCCC4)n3)c(=O)[nH]c2c1	2.0%	0.0%	.	0.2%	-1.2%	2.3%
CCOC(=O)N1CCC(NS(=O)(=O)c2ccc(C)c(Cl)c2)CC1	0.4%	16.4µM*	.	-2.0%	-10.1%	-4.4%
Cc1ccc(NNS(=O)(=O)c2ccc(C)cc2)cc1	1.4%	7.3%	-13.3%	21.3µM*	-0.8%	2.1%
Cc1[nH]nc(N=CC2=C(O)CC(c3ccco3)CC2=O)c1-c1ccc(Cl)cc1 (configuration not stated)	-1.0%	?	-35.1%	2.8%	0.2%	-7.6%
NNS(=O)(=O)c1ccc(Cc2ncc(C(F)(F)F)cc2Cl)s1	-2.9%	0.6%	-13.9%	1.1%	-5.8%	1.9%
CCN(CC)CCCNC(=S)Nc1ccc(Br)cc1	?	?	.	10.7µM*	?	23.1µM*
